Experimental data from PubChem BioAssay (NCATS).
Inconclusive results are not listed. Calls of active or inactive are those of the source. Unless noted, calls follow the shape of the dose curve; as a rule, active = well fitted curve in the direction sought with a large enough effect; inconclusive = small, poorly fitted or top-dose-only effect, or another doubt; inactive = no such curve, though single readings can be large; an effect the other way counts as inactive or inconclusive.

Assay: qHTS assay for cell viability of the p53RE-bla HCT-116 cell line (AID 743292); also: % is scaled to controls: 0 for no effect and ±100 for the full control effect; nearly all actives have a fitted effect of over 55% in size
Conditions: p53RE-bla HCT-116 viability, ATP luminescence, 16 h; series mostly up to 95 µM
Outline: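 In this qHTS counter-screen, metabolically competent p53RE-bla HCT-116 cells were counted via their ATP content. Compounds were applied for 16 h at 37 C and luciferase-coupled luminescence was measured.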
For `CC(C)(Oc1ccc(Cl)cc1)C(=O)O`, the outcome was “inactive”.
For `CN(C)C(=S)SC(=S)N(C)C`, the outcome was “inactive”.
With `Oc1ccc(Cl)cc1Sc1cc(Cl)ccc1O` the outcome was “inactive”.
For `O=C1OC(c2ccc(O)cc2)(c2ccc(O)cc2)c2ccccc21`, the outcome was “inactive”.

Assay: qHTS profiling of the MIPE4 collection as inhibitors of Plasmodium falciparum (3D7) proliferation (AID 743344; call rule not given here;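 also: scaled between DMSO vehicle wells and 0.29 µM artemisinin as full inhibition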)
Conditions: P. falciparum 3D7 in erythrocytes, SYBR Green DNA fluorescence, 72 h; at 28.5 µM (top of the series) unless noted
Outline: (§1)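 Erythrocytes infected with P. falciparum (0.3% parasitemia, 2.5% hematocrit) incubated with compounds 72 h at 37 C, 5% CO2. Lysis with saponin/Triton buffer containing SYBR Green I, overnight at room temperature in the dark; DNA fluorescence (485/535 nm) normalised to 0.29 uM artemisinin and DMSO.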
Molecule `CC[C@@H](CO)NCCN[C@@H](CC)CO` has a parasite growth, % of DMSO control of 98.8%.
Work on `COc1ccc(CN2CCN(C(c3ccc(F)cc3)c3ccc(F)cc3)CC2)c(OC)c1OC` yielded a parasite growth, % of DMSO control of 4.59%.
`Cc1cccc(C)c1NC(=O)CN1CCN(CCCC(c2ccc(F)cc2)c2ccc(F)cc2)CC1` gave a parasite growth, % of DMSO control of 13.4%.

Assay: qHTS profiling of the MIPE4 collection as inhibitors of Plasmodium falciparum (DD2) proliferation (AID 743345; call rule not given here)
Conditions: P. falciparum Dd2 in erythrocytes, SYBR Green DNA, 72 h; at 28.5 µM (top of the series) unless noted
Outline: as §1
With `CC[C@@H](CO)NCCN[C@@H](CC)CO` the parasite growth remaining, % of DMSO control (lower = more inhibition) was 106%.
`COc1ccc(CN2CCN(C(c3ccc(F)cc3)c3ccc(F)cc3)CC2)c(OC)c1OC` gave a parasite growth remaining, % of DMSO control (lower = more inhibition) of 8.3%.
`Cc1cccc(C)c1NC(=O)CN1CCN(CCCC(c2ccc(F)cc2)c2ccc(F)cc2)CC1` showed a parasite growth remaining, % of DMSO control (lower = more inhibition) of 52.4%.

Assay: qHTS profiling of the MIPE4 collection as inhibitors of Plasmodium falciparum (DD2) proliferation (Rep 2) (AID 743346; call rule not given here)
Conditions: P. falciparum Dd2 in erythrocytes, SYBR Green DNA, 72 h; at 28.5 µM (top of the series) unless noted
Excerpt: Plasmodium falciparum is a virulent malarial parasite that kills 1-2 million people worldwide each year. Transmitted by mosquitoes, the sporozoite form of the parasite enters the blood stream to infect hepatocytes, where they become merozoites that infect red blood cells (erythrocytes). Within erythrocytes, merozoites begin a […] cycle of growth and division, after which the parasite is released to infect new red blood cells. Gametocytes, which form within erythrocytes as well, circulate in the bloodstream and are ingested by the mosquito, thereby completing the life cycle. To profile malarial isolates for differential chemical responses and to identify inhibitors of malarial growth, an assay that measures P. falciparum growth and replication within erythrocytes was employed. This assay uses a DNA binding fluorescent dye (SYBR Green) to detect parasite DNA following cell lysis. Because mature erythrocytes lack DNA, only Plasmodium-derived DNA is detected.
The SYBR Green viability assay was adapted from a method described previously (Plouffe et al., 2008). For screening 3 ul culture medium was dispensed into 1536 well black clear bottom plates (Aurora Biotechnologies) using a Multidrop Combi (Thermo Fisher Scientific Inc.), 23 nL compounds in DMSO were added by a pin tool (Kalypsys), and 5 ul of erythrocytes infected with P. falciparum (0.3% parasitemia, 2.5% hematocrit final concentration) were added. The plates were incubated at 37 C in a humidified incubator in 5% CO2 for 72 h, and 2 ul lysis buffer (20 mM Tris HCl, 10 mM EDTA, 0.16% saponin, 1.6% triton X, 10X SYBR Green I supplied as 10,000X […] by Invitrogen) was added to each well. The plates were mixed for 25 sec with gentle shaking and incubated overnight at room temperature in the dark. The following morning, fluorescence intensity at 485(14) nm excitation and 535(25) nm emission wavelengths was measured on an EnVision (Perkin Elmer) plate reader. Plate reads were normalized relative to the control inhibitor (0.29 uM artemisinin) and vehicle (DMSO) wells present on each plate and then corrected by an algorithm using vehicle-only control plates at the beginning and end of the compound plate stack.
In the case of `CC[C@@H](CO)NCCN[C@@H](CC)CO`, the parasite growth, % of control (lower = inhibition) is reported as 68.5%.
Work on `COc1ccc(CN2CCN(C(c3ccc(F)cc3)c3ccc(F)cc3)CC2)c(OC)c1OC` yielded a parasite growth, % of control (lower = inhibition) of 26.6%.
In the case of `Cc1cccc(C)c1NC(=O)CN1CCN(CCCC(c2ccc(F)cc2)c2ccc(F)cc2)CC1`, the parasite growth, % of control (lower = inhibition) is reported as 19.6%.

Assay: qHTS profiling of the MIPE4 collection as inhibitors of Plasmodium falciparum (HB3) proliferation (AID 743347; call rule not given here;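 also: plate controls were DMSO vehicle wells for no effect and artemisinin wells for full effect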)
Conditions: P. falciparum HB3 in erythrocytes, SYBR Green DNA, 72 h; at 28.5 µM (top of the series) unless noted
Outline: as §1
Work on `CC[C@@H](CO)NCCN[C@@H](CC)CO` yielded a growth, % of control of 106%.
Work on `COc1ccc(CN2CCN(C(c3ccc(F)cc3)c3ccc(F)cc3)CC2)c(OC)c1OC` yielded a growth, % of control of 6.18%.
For `Cc1cccc(C)c1NC(=O)CN1CCN(CCCC(c2ccc(F)cc2)c2ccc(F)cc2)CC1`, the growth, % of control was 8.04%.

Assay: qHTS assay for measurement of the activity of small molecule inhibitors on Zika virus induced Caspase-3 activity in human astrocytoma cells (AID 1224859);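 also: plate controls were ZIKV-infected untreated cells for no effect and uninfected cells for full effect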
Conditions: SNB-19 ZIKV-induced caspase-3/7, luminescence, 6 h; series mostly up to 45.7 µM
Outline: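 Luminescent caspase-3/7 read-out (30 min reagent, room temperature) in human SNB-19 cells infected 6 h with ZIKV (2 FFU/cell) after 1 h compound pre-incubation; Data were normalised to uninfected and infected wells.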
For `O=c1[nH]c(=O)n([C@H]2C[C@H](O)[C@@H](CO)O2)cc1C(F)(F)F`, the outcome was “inactive”.
With `Cc1c(C)n(Cc2ccccc2)c2ccc(C(=O)OCCN(C)C)cc12` the outcome was “inactive”.
For `O=C(OCCOCCO)c1ccccc1Nc1cccc(C(F)(F)F)c1`, the outcome was “inactive”.
For `CC(=O)OCC(=O)NCCCOc1cccc(CN2CCCCC2)c1`, the outcome was “inactive”.
In the case of `CN(C)C(=S)SC(=S)N(C)C`, the outcome is reported as “inactive”.
In the case of `Nc1ccc(/C=C/c2ccc(N)cc2S(=O)(=O)O)c(S(=O)(=O)O)c1`, the activity change, negative = inhibition is reported as -3.2% [at 0.568 µM] (inactive).
With `CN(C)CC/C=C1/c2ccccc2COc2ccc(CC(=O)O)cc21` the outcome was “inactive”.
For `CC(=O)Oc1ccc(C(c2ccc(OC(C)=O)cc2)c2ccccn2)cc1`, the outcome was “inactive”.
With `Oc1ccc(Cl)cc1Sc1cc(Cl)ccc1O` the outcome was “inactive”.
For `NC(=O)C(=O)N/N=C/c1ccc([N+](=O)[O-])o1`, the outcome was “inactive”.
In the case of `CCCCC1=NC2(CCCC2)C(=O)N1Cc1ccc(-c2ccccc2-c2nn[nH]n2)cc1`, the outcome is reported as “inactive”.
For `CC(=O)Oc1ccc2c(c1)CC[C@@H]1[C@@H]2CC[C@]2(C)[C@@H](O)CC[C@@H]12`, the outcome was “inactive”.
For `CC(=O)OCC(=O)[C@@]12OC(C)(C)O[C@@H]1C[C@H]1[C@@H]3C[C@H](F)C4=CC(=O)C=C[C@]4(C)[C@@]3(F)[C@@H](O)C[C@@]12C`, the outcome was “inactive”.
For `OC(CCN1CCCCC1)(c1ccccc1)c1ccccc1`, the outcome was “inactive”.
With `Clc1ccc2c(c1)CCc1cccnc1C2=C1CCNCC1` the outcome was “inactive”.
In the case of `CCCCOc1ccc(OCCCN2CCOCC2)cc1`, the outcome is reported as “inactive”.
With `COc1cc(OC)cc(OC)c1` the outcome was “inactive”.
With `CN1C2CCC1CC(OC(=O)c1c[nH]c3ccccc13)C2` (stereo not drawn) the outcome was “inactive”.
With `Oc1c(I)cc(Cl)c2cccnc12` the outcome was “inactive”.
With `CN=C(NC#N)Nc1ccc(C2=NNC(=O)CC2C)cc1` (stereo not drawn) the outcome was “inactive”.
With `CCCOC(C(=O)OC1CCN(C)CC1)(c1ccccc1)c1ccccc1` the outcome was “inactive”.
With `CC(=O)OCC(=O)[C@@]1(OC(C)=O)[C@@H](C)C[C@H]2[C@@H]3C[C@H](F)C4=CC(=O)C=C[C@]4(C)[C@@]3(F)[C@@H](O)C[C@@]21C` the outcome was “inactive”.
In the case of `CC(=O)OCC(=O)[C@@]1(O)CC[C@H]2[C@@H]3CCC4=CC(=O)C=C[C@]4(C)[C@H]3[C@@H](O)C[C@@]21C`, the outcome is reported as “inactive”.
In the case of `O=C(O)c1cc2cc(Cc3cccnc3)ccc2o1`, the outcome is reported as “inactive”.
With `CCN(CC)CCNC(=O)COc1ccc(Cl)cc1` the outcome was “inactive”.
With `CN=C(NC#N)NCCSCc1csc(N=C(N)N)n1` the outcome was “inactive”.
For `O=C(Nc1ccc(Cl)c(Cl)c1)C1CC1`, the outcome was “inactive”.
With `OCc1ccccc1O` the outcome was “inactive”.
In the case of `Cc1cccc(C)c1NC(=O)CN1CCN(CCCC(c2ccc(F)cc2)c2ccc(F)cc2)CC1`, the outcome is reported as “inactive”.
With `Cc1ncc(CSSCc2cnc(C)c(O)c2CO)c(CO)c1O` the outcome was “inactive”.
In the case of `CC(C)NC[C@@H](O)COc1cccc2ccccc12`, the outcome is reported as “inactive”.
With `O=C1OC(c2ccc(O)cc2)(c2ccc(O)cc2)c2ccccc21` the outcome was “inactive”.
